Data as given in PubChem BioAssay (EPA / NIEHS).
Records with an inconclusive call do not appear. Active and inactive are the calls of the source. The calls were made as follows, unless noted: active = hit-call score of the fitted dose curve at least 0.9, where 1 is the maximum; inconclusive = response in the unintended direction; inactive = score below 0.9.

How the values were obtained:
[1] = biological target: human Peroxisome Proliferator-activated Receptor alpha (PPARa), PPARA (gene 5465) (UniProt Q07869); experiment: ATG_PPARa_TRANS: Attagene TRANS-FACTORIAL HepG2 Assay for human Peroxisome Proliferator-activated Receptor alpha (PPARa) (AID 2283001);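 as to AC50: potency for gain of reporter signal over DMSO so agonist or activator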
Method in brief: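 Exposure: 24 h, transiently transfected HepG2 cells. Endpoint: GAL4-UAS reporter mRNA, RT-PCR with capillary electrophoresis fluorescence. Baseline: DMSO; increases fitted.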

[2] = biological target: human Peroxisome Proliferator-activated Receptor delta (PPARd), PPARD (gene 5467) (UniProt Q03181); experiment: ATG_PPARd_TRANS: Attagene TRANS-FACTORIAL HepG2 Assay for human Peroxisome Proliferator-activated Receptor delta (PPARd) (AID 2283002)
Method in brief: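 HepG2 cells transiently transfected with multiplexed GAL4-UAS reporter units and exogenous chimeric NR-Gal4 proteins; 24 h compound exposure. Reporter mRNA measured by RT-PCR, 6-FAM labelling, HpaI digestion and capillary electrophoresis; gain of signal versus DMSO.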

[3] = read-out: Intercellular Adhesion Molecule 1 (ICAM1), ICAM1 (gene 3383); experiment: BSK_3C_ICAM1: BioMAP Diversity Plus: 3C Assay for Intercellular Adhesion Molecule 1 (ICAM1) Biomarker Activity (AID 2283003; active = hit-call score of the fitted dose curve at least 0.9, where 1 is the maximum; inactive = score below 0.9); settings: primary human endothelial cells (HUVEC); actives raise or lower the signal
Method in brief: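 ELISA read-out of ICAM-1; HUVEC (primary human), 3C system, 24 h post-dosing; bidirectional fit vs DMSO baseline.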

[4] = BSK_3C_Proliferation: Cell Proliferation Assessment in the BioMAP Diversity Plus: 3C Assay (AID 2283006; active = hit-call score of the fitted dose curve at least 0.9, where 1 is the maximum; inactive = score below 0.9;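 as to AC50: potency may reflect either rise or fall in cell number versus DMSO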); settings: primary human endothelial cells (HUVEC)
Method in brief: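 HUVEC, sub-confluent; 48 h chemical exposure; 10% TCA fix, 0.1% SRB stain, A560 total protein. Gain or loss of signal fitted both directions vs DMSO control.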

[5] = biological target: Peroxisome proliferator-activated receptor gamma (Homo sapiens) (UniProt P37231); experiment: ATG_PPARg_TRANS: Attagene TRANS-FACTORIAL HepG2 Assay for human Peroxisome Proliferator-activated Receptor-gamma (PPARg) (AID 2283007)
Method in brief: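 Liver-derived HepG2 cells expressing an exogenous NR-Gal4 chimera alongside GAL4-UAS reporter genes; 24 h exposure. Fluorescence of reporter RT-PCR products, separated by capillary electrophoresis, gives mRNA induction relative to DMSO.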

[6] = biological target: human RAR-related Orphan Receptor beta (RORb), RORB (gene 6096) (UniProt Q92753); experiment: ATG_RORb_TRANS: Attagene TRANS-FACTORIAL HepG2 Assay for human RAR-related Orphan Receptor beta (RORb) (AID 2283010)
Method in brief: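 HepG2, transient MRTU transfection (GAL4-UAS reporters, exogenous NR-Gal4 chimeras); 24 h compound exposure; total RNA → RT-PCR → 6-FAM primer extension → HpaI digest → CE fluorescence. Positive direction vs DMSO baseline.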

[7] = biological target: human RAR-related Orphan Receptor gamma (RORg), RORC (gene 6097) (UniProt P51449); experiment: ATG_RORg_TRANS: Attagene TRANS-FACTORIAL HepG2 Assay for human RAR-related Orphan Receptor gamma (RORg) (AID 2283011)
Method in brief: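 Reporter transcripts from a transfected RORg-GAL4 chimera in HepG2 cells were quantified 24 h after dosing by RT-PCR, 6-FAM labelling, HpaI digestion and capillary electrophoresis; increases over DMSO baseline were fitted.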

[8] = biological target: Retinoic acid receptor RXR-alpha (Homo sapiens) (UniProt P19793); experiment: ATG_RXRa_TRANS: Attagene TRANS-FACTORIAL HepG2 Assay for human Retinoid X Receptor alpha (RXRa) (AID 2283012)
Method in brief: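 Read-out: fluorescent reporter-transcript fragments quantified by capillary electrophoresis after RT-PCR. Transiently transfected HepG2 cells carrying GAL4-UAS reporters and NR-GAL4 chimeras were exposed to chemical for 24 h; activity scored as increase over DMSO.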

[9] = biological target: human Retinoid X Receptor beta (RXRb), RXRB (gene 6257) (UniProt P28702); experiment: ATG_RXRb_TRANS: Attagene TRANS-FACTORIAL HepG2 Assay for human Retinoid X Receptor beta (RXRb) (AID 2283013)
Method in brief: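 Read-out: reporter mRNA induction via RT-PCR plus capillary electrophoresis fluorescence, analysed as signal increase relative to DMSO. Cells were human HepG2, transiently transfected with GAL4-UAS reporter constructs and chimeric receptor-Gal4 fusions, dosed for 24 h.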

[10] = read-out: Interleukin-1 alpha (IL1a), IL1A (gene 3552); experiment: BSK_BE3C_IL1a: BioMAP Diversity Plus: BE3C Assay for Interleukin-1 alpha (IL1a) Biomarker Activity (AID 2283016; active = hit-call score of the fitted dose curve at least 0.9, where 1 is the maximum; inactive = score below 0.9); settings: primary human bronchial epithelial cells; actives raise or lower the signal
Method in brief: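 ELISA read-out of IL-1a from human lung bronchial epithelial primary cells, 24 h post-dose. Gain or loss of signal fitted relative to DMSO negative control.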

[11] = read-out: Monocyte Chemoattractant Protein-1 (MCP1), CCL2 (gene 6347); experiment: BSK_3C_MCP1: BioMAP Diversity Plus: 3C Assay for Monocyte Chemoattractant Protein-1 (MCP1) Biomarker Activity (AID 2283017; active = hit-call score of the fitted dose curve at least 0.9, where 1 is the maximum; inactive = score below 0.9); settings: primary human endothelial cells (HUVEC); actives raise or lower the signal
Method in brief: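 MCP-1 was measured by ELISA 24 h after dosing in primary HUVEC 3C cultures and fitted in both directions relative to DMSO; cytotoxicity was checked by SRB total-protein staining in parallel wells.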

[12] = read-out: Monocyte Chemoattractant Protein-1 (MCP1), CCL2 (gene 6347); experiment: BSK_4H_MCP1: BioMAP Diversity Plus: 4H Assay for Monocyte Chemoattractant Protein-1 (MCP1) Biomarker Activity (AID 2283018; active = hit-call score of the fitted dose curve at least 0.9, where 1 is the maximum; inactive = score below 0.9); settings: primary human endothelial cells (HUVEC); actives raise or lower the signal
Method in brief: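 HUVEC primary cells, 24 h post-dose, MCP-1 by ELISA. Gain or loss of signal fitted bidirectionally vs DMSO baseline. Cytotoxicity: SRB stain (0.1% after 10% TCA fixation), read 560 nm, parallel cultures.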

[13] = read-out: Interleukin-8 (IL8), CXCL8 (gene 3576); experiment: BSK_3C_IL8: BioMAP Diversity Plus: 3C Assay for Interleukin-8 (IL8) Biomarker Activity (AID 2283020; active = hit-call score of the fitted dose curve at least 0.9, where 1 is the maximum; inactive = score below 0.9); settings: primary human endothelial cells (HUVEC); actives raise or lower the signal
Method in brief: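 HUVEC, 3C stimulation; 24 h compound exposure; IL-8 read by ELISA; gain or loss of signal fitted relative to DMSO control.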

[14] = biological target: Nuclear receptor subfamily 1 group I member 2 (Homo sapiens) (UniProt O75469); experiment: ATG_PXR_TRANS: Attagene TRANS-FACTORIAL HepG2 Assay for human Pregnane X Receptor (PXR) (AID 2283008)
Method in brief: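 Multiplexed TRANS reporter panel in HepG2; this component tracks PXR-Gal4-driven reporter mRNA after 24 h dosing, measured by RT-PCR with capillary electrophoresis fluorescence, fitted against DMSO.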

[15] = biological target: human Thyroid Receptor alpha (THRa1), THRA (gene 7067) (UniProt P10827); experiment: ATG_THRa1_TRANS: Attagene TRANS-FACTORIAL HepG2 Assay for human Thyroid Receptor alpha (THRa1) (AID 2283014)
Method in brief: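 Transcripts from GAL4-UAS-driven reporters, measured after 24 h compound exposure by RT-PCR plus capillary electrophoresis of 6-FAM-labeled fragments, were fitted for gain of signal relative to DMSO. Cells: transiently transfected HepG2 expressing NR-Gal4 chimeras.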

[16] = biological target: human Retinoic Acid Receptor gamma (RARg), RARG (gene 5916) (UniProt P13631); experiment: ATG_RARg_TRANS: Attagene TRANS-FACTORIAL HepG2 Assay for human Retinoic Acid Receptor gamma (RARg) (AID 2283009)
Method in brief: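 Readout: reporter transcript levels via RT-PCR, 6-FAM primer-extension labelling, HpaI digestion and capillary electrophoresis. Cells: HepG2 carrying transfected RARg-GAL4 chimera plus UAS reporter set. Dosing 24 h; DMSO negative control.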

[17] = read-out: Human Leukocyte Antigen - DR isotype (HLADR), HLA-DRA (gene 3122); experiment: BSK_3C_HLADR: BioMAP Diversity Plus: 3C Assay for Human Leukocyte Antigen - DR isotype (HLADR) Biomarker Activity (AID 2283019; active = hit-call score of the fitted dose curve at least 0.9, where 1 is the maximum; inactive = score below 0.9); settings: primary human endothelial cells (HUVEC); actives raise or lower the signal
Method in brief: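 Bidirectional fitting against DMSO was applied to the HLA-DR ELISA signal from human umbilical vein endothelial cells, 24 h post-dose. Cytotoxicity came from parallel SRB total-protein staining; 3C proliferation was counted by SRB at 48 h.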

[18] = read-out: E-selectin (Homo sapiens) (UniProt P16581); experiment: BSK_3C_Eselectin: BioMAP Diversity Plus: 3C Assay for Eselectin Biomarker Activity (AID 2283015; active = hit-call score of the fitted dose curve at least 0.9, where 1 is the maximum; inactive = score below 0.9;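 also: cell surface E-selectin protein quantified by ELISA 24 h after dosing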); settings: primary human endothelial cells (HUVEC); actives raise or lower the signal
Method in brief: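 E-selectin ELISA readout, fitted bidirectionally relative to DMSO, taken 24 h post-dosing in HUVEC cultures of the 3C system. Overt cytotoxicity tracked with sulforhodamine B staining of parallel wells.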

[19] = biological target: Retinoic acid receptor alpha (Homo sapiens) (UniProt P10276); experiment: ATG_RARa_TRANS: Attagene TRANS-FACTORIAL HepG2 Assay for human Retinoic Acid Receptor alpha (RARa) (AID 2283005)
Method in brief: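 HepG2 cells transiently transfected with multiple reporter units expressing chimeric RARα-GAL4 fusion, with GAL4-UAS-driven reporters. After 24 h compound exposure, reporter mRNA induction quantified by RT-PCR and capillary electrophoresis with fluorescent labeling; gain-of-signal fitted relative to DMSO control.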

[20] = biological target: human Retinoic Acid Receptor beta (RARb), RARB (gene 5915) (UniProt P10826); experiment: ATG_RARb_TRANS: Attagene TRANS-FACTORIAL HepG2 Assay for human Retinoic Acid Receptor beta (AID 2283004)
Method in brief: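 Induction of reporter mRNA from a chimeric RARb-Gal4 construct was measured by RT-PCR, FAM labelling, HpaI digestion and capillary electrophoresis. Measurements followed 24 h compound treatment of transiently transfected human HepG2 liver cells, with DMSO as baseline.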

Measured: AC50

human RAR-related Orphan Receptor gamma (RORg), RORC (gene 6097), sequence (P51449 whole entry, looked up, the tested form may be a part): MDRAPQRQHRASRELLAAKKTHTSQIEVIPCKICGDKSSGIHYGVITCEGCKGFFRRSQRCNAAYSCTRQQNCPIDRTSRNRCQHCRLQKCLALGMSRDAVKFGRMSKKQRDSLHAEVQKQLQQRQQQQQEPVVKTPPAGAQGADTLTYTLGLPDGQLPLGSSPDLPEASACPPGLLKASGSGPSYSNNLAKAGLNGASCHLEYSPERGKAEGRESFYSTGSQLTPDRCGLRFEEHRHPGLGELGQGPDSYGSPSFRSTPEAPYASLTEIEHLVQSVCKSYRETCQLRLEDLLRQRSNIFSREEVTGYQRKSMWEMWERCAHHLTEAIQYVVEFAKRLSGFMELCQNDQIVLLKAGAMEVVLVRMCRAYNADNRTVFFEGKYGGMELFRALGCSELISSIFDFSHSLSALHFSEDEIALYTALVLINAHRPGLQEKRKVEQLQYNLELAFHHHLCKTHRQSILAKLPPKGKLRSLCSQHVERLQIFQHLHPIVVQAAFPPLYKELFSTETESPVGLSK
human Retinoid X Receptor beta (RXRb), RXRB (gene 6257), sequence (P28702 whole entry, looked up, the tested form may be a part): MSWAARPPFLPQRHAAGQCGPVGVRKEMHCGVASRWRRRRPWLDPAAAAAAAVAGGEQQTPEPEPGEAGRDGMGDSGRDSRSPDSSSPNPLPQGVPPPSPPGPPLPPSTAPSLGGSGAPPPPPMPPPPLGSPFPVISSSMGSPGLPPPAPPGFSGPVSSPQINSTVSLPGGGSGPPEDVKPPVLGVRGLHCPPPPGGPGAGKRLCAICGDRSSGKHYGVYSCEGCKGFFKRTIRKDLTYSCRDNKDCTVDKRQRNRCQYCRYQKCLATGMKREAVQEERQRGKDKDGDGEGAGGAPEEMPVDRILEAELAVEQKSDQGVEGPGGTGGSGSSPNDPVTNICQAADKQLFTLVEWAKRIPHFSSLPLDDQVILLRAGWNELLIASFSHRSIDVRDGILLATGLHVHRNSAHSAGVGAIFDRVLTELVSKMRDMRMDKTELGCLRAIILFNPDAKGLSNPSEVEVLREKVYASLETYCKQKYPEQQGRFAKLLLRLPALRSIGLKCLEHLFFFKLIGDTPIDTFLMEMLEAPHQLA
human Peroxisome Proliferator-activated Receptor delta (PPARd), PPARD (gene 5467), sequence (Q03181 whole entry, looked up, the tested form may be a part): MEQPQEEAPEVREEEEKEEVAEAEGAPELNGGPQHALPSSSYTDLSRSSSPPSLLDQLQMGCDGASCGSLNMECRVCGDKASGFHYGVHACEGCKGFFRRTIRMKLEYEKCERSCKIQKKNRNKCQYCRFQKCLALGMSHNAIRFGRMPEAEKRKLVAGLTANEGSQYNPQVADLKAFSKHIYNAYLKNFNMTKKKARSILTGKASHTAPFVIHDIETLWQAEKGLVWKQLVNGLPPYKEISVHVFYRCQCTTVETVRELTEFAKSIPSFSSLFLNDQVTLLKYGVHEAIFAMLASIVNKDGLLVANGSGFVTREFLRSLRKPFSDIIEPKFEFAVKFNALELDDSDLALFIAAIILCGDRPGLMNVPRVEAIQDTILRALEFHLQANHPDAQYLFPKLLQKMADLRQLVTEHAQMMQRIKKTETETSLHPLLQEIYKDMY
human Peroxisome Proliferator-activated Receptor alpha (PPARa), PPARA (gene 5465), sequence (Q07869 whole entry, looked up, the tested form may be a part): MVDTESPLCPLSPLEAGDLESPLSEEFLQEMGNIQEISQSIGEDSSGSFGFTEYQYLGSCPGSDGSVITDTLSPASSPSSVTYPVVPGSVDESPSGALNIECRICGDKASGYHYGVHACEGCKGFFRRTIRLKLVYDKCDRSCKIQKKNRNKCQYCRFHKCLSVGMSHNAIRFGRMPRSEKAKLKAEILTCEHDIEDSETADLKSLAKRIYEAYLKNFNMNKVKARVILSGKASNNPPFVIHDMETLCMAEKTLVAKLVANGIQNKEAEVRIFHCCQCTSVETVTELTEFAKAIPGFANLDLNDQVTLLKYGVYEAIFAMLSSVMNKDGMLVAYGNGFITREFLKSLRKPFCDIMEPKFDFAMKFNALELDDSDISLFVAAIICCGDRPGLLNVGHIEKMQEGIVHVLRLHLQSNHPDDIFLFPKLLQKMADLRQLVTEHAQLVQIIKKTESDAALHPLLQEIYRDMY
human Thyroid Receptor alpha (THRa1), THRA (gene 7067), sequence (P10827 whole entry, looked up, the tested form may be a part): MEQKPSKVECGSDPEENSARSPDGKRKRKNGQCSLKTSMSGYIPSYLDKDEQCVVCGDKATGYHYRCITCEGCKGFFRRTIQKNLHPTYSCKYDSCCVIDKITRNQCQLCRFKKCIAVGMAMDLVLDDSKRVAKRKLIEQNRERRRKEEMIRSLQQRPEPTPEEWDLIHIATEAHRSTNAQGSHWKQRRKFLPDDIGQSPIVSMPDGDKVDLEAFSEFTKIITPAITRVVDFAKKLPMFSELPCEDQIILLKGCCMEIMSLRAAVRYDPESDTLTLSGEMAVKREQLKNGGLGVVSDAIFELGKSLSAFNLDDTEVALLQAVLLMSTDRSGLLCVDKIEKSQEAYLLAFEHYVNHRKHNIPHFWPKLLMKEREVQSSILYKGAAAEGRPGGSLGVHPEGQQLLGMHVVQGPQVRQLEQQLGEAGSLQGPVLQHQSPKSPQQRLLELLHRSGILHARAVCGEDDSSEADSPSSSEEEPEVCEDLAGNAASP
Nuclear receptor subfamily 1 group I member 2 (Homo sapiens), sequence (O75469 whole entry, looked up, the tested form may be a part): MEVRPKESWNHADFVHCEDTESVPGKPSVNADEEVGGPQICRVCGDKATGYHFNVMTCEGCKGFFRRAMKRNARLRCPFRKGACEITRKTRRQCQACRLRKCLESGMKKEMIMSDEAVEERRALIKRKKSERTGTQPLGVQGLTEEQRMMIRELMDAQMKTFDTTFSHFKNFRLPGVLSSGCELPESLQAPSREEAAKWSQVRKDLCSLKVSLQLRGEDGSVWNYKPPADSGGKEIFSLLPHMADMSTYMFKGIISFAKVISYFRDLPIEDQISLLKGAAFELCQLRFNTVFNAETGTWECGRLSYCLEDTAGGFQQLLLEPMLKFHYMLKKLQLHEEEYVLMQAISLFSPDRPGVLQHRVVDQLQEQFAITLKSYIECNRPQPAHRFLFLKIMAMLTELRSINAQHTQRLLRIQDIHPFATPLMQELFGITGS
Retinoic acid receptor RXR-alpha (Homo sapiens), sequence (P19793 whole entry, looked up, the tested form may be a part): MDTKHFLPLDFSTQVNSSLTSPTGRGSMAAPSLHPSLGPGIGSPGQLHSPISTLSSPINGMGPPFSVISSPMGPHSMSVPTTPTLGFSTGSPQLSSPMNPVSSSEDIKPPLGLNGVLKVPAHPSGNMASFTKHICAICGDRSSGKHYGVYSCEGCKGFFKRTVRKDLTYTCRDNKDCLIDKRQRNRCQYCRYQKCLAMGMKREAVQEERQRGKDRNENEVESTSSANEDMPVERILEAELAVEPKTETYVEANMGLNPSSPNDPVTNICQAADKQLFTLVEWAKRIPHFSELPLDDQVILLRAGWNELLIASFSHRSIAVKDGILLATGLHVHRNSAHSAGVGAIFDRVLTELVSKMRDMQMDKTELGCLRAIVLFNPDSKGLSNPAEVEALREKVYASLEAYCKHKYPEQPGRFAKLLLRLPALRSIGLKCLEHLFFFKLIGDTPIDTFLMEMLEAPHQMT
human RAR-related Orphan Receptor beta (RORb), RORB (gene 6096), sequence (Q92753 whole entry, looked up, the tested form may be a part): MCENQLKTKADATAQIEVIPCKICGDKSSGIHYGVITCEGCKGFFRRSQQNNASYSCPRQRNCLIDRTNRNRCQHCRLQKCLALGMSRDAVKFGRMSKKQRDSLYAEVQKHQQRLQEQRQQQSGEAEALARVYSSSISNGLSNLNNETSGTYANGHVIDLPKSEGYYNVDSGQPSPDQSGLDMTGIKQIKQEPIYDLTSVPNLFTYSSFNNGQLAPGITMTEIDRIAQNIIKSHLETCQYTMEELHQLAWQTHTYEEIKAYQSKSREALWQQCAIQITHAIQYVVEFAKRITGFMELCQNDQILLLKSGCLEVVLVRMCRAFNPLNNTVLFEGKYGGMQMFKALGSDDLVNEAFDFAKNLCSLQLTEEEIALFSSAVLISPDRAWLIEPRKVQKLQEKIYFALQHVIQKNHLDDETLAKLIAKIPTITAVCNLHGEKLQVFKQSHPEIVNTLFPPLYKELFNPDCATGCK
Peroxisome proliferator-activated receptor gamma (Homo sapiens), sequence (P37231 whole entry, looked up, the tested form may be a part): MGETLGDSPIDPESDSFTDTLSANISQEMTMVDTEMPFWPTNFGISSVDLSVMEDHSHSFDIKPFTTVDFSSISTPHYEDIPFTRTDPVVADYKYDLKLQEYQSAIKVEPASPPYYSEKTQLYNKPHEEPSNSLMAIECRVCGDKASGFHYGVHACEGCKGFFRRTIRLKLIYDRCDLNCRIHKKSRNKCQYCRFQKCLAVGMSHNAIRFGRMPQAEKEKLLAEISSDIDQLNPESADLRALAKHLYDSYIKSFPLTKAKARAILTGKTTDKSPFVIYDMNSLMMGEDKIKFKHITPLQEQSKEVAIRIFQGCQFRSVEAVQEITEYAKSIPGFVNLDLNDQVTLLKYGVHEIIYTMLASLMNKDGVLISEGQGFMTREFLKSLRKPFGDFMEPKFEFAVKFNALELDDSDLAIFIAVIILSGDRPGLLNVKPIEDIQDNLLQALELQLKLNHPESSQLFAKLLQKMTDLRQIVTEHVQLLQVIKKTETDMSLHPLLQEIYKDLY
human Retinoic Acid Receptor gamma (RARg), RARG (gene 5916), sequence (P13631 whole entry, looked up, the tested form may be a part): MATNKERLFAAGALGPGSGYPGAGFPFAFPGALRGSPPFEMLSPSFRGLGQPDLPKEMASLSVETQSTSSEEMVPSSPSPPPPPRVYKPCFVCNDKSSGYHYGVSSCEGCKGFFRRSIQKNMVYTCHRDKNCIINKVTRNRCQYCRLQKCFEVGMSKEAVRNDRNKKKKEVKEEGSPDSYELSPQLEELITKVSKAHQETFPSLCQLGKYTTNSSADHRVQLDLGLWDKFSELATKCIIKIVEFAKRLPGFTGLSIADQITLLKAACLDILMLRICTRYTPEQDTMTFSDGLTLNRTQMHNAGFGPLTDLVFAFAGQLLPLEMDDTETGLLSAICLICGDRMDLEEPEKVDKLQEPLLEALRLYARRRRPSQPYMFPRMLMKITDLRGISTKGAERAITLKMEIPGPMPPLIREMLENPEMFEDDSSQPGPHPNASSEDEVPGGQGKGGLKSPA

COc1cc(OC)nc(NC(=O)NS(=O)(=O)c2ncccc2C(=O)N(C)C)n1
inactive: [1] | [2] | [3] | [4] | [5] | [6] | [7] | [8] | [9] | [10] | [11] | [12] | [13]

CCOC(=O)/C=C(C)/C=C/C[C@@H](C)CCCC(C)C
active: [1] 64.9 µM | [3] 30.2 µM | [4] 20 µM | [5] 1.56 µM | [14] 5.32 µM | [9] 26.9 µM | [10] 20 µM | [11] 31.2 µM | [12] 29.4 µM
inactive: [2] | [8] | [13]

C[C@H]1O[C@@H](O[C@H]2[C@@H](O)C[C@H](O[C@H]3[C@@H](O)C[C@H](O[C@H]4CC[C@@]5(C)[C@H](CC[C@@H]6[C@@H]5CC[C@]5(C)[C@@H](C7=CC(=O)OC7)CC[C@]65O)C4)O[C@@H]3C)O[C@@H]2C)C[C@H](O)[C@@H]1O
inactive: [2] | [5] | [6] | [8] | [15]
active: [1] 0.0564 µM

COP(=S)(OC)Oc1ccc(Sc2ccc(OP(=S)(OC)OC)cc2)cc1
inactive: [2] | [3] | [16] | [7] | [8] | [9] | [15]
active: [1] 22.7 µM | [4] 15.7 µM | [5] 13.7 µM | [10] 7.5 µM | [11] 27.1 µM | [12] 11.8 µM | [17] 28.5 µM | [13] 7.51 µM

CC(C)(C)c1cc(O)ccc1O
inactive: [1] | [3] | [7] | [15] | [10] | [12] | [13]
active: [4] 9.85 µM | [5] 52.5 µM | [14] 3.34 µM | [11] 35.2 µM

CC(C)c1ccc(CO)cc1
inactive: [1] | [2] | [3] | [4] | [5] | [14] | [6] | [9] | [15] | [18] | [10] | [11] | [12] | [13]

ClCc1ccccn1
inactive: [1] | [2] | [5] | [14] | [6] | [8] | [15]

Nc1ccc(N=Nc2ccc(-c3ccc(N=Nc4c(S(=O)(=O)O)cc5cc(S(=O)(=O)O)c(N=Nc6ccccc6)c(O)c5c4N)cc3)cc2)c(N)c1
inactive: [1] | [2] | [19] | [5] | [14] | [9]

COP(=O)(OC)O/C(=C\Cl)c1cc(Cl)c(Cl)cc1Cl
inactive: [2] | [8] | [15]
active: [1] 64.8 µM | [5] 10.8 µM | [14] 0.862 µM | [9] 25.7 µM

O=[N+]([O-])c1c(Cl)c(Cl)cc(Cl)c1Cl
active: [5] 0.905 µM | [9] 32.9 µM
inactive: [1] | [2] | [20] | [19] | [14] | [16] | [8] | [15]

ClCCBr
inactive: [1] | [2] | [5] | [14] | [6] | [7] | [8] | [9]
